Hits are enriched below; roughly 21% of the tested compounds scored in any of these assays.
Shiga toxin inh: A qHTS for Small Molecule Inhibitors of Shiga Toxin | Vero cells, Shiga toxin protein synthesis inhibition reporter | inhibition, % at 38.7 µM | 290,000 tested, 9.2% active; in the data active means inhibition mostly above about 28%, no sharp cut-off; inactive means mostly below about 43%; further: 0% is about no effect
Cycloheximide cs: Cycloheximide Counterscreen for Small Molecule Inhibitors of Shiga Toxin | cell reporter, cycloheximide protein synthesis inhibition counterscreen | max response, % | 300,000 tested, 12% active | AID 2314, 2010; in the data active means max response mostly above about 13%, no sharp cut-off; inactive means mostly below about 14%; further: read at 38.3 µM for the half of the compounds with a filed dose; 0% is about no effect
Pf growth 96h: Primary qHTS for delayed death inhibitors of the malarial parasite plastid, 96 hour incubation; AID 504834, 2011; 320,000 tested, 6.9% active; Potency, µM (doses to about 28.7 µM), without a hit: at the top dose activity change, negative = inhibition, hits mostly inhibitors; P. falciparum luciferase reporter growth, 96 h; active means well fitted inhibition curve with a large enough effect; inconclusive means small, poorly fitted or top-dose-only effect, or another doubt; inactive means no such curve, though single readings can be large or run the other way; further: potency means the concentration at half of the fitted maximal effect; on the % scale 0 is the no-effect control and ±100 the full control effect
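96 h incubation, 37 C, 5% CO2, of luciferase-reporter P. falciparum-infected RBCs (2% hematocrit, 0.05% parasitemia final) with test compounds; endpoint luminescence.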
NS1 inh: qHTS Assay for Inhibitors of Influenza NS1 Protein Function; Potency, µM (top dose mostly 46.1 µM), for the others: top-dose activity, positive = more growth; 270,000 tested, 0.4% active; further: potency means the concentration at half of the fitted maximal effect; actives are rising curves; nearly all actives have a fitted effect of over 50% in size
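Recovery from NS1-induced slow growth read by OD600 in budding yeast switched to galactose assay medium (pH 6.0, -URA) at 1:100 dilution. Compound 23 nl per well; the matching strain lacking NS1 serves as control.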
SARS PLpro yeast: qHTS of Yeast-based Assay for SARS-CoV PLP; S. cerevisiae expressing SARS-CoV PLpro, growth rescue; Potency, µM (top dose mostly 32.9 µM), without a hit: at the highest dose activity, positive = growth rescue, usual class: activators; 330,000 tested, 0.19% active; AID 485353, 2010; further: potency means the concentration at half of the fitted maximal effect; 0% is about no effect; nearly all actives have a fitted effect of over 55% in size
Pf growth 48h: Primary qHTS for delayed death inhibitors of the malarial parasite plastid, 48 hour incubation | 310,000 tested, 5.9% active | P. falciparum luciferase growth in erythrocytes, 48 h | Potency, µM (doses to about 28.7 µM), inactives show at the top dose activity change, negative = inhibition, actives largely listed as inhibitors; active means well fitted inhibition curve with a large enough effect; inconclusive means small, poorly fitted or top-dose-only effect, or another doubt; inactive means no such curve, though single readings can be large or run the other way; further: potency means the concentration at half of the fitted maximal effect; on the % scale 0 is the no-effect control and ±100 the full control effect
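Luminescence readout; reporter = integrated firefly luciferase in P. falciparum. RBC culture at 2% hematocrit, 0.1% parasitemia final, 37 C/5% CO2; decreased signal taken as growth inhibition.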
Starred values were filed as active, the others as inactive. Unless noted, the call rests on the fitted dose curve.

How did CCOc1ccccc1C(=O)N[C@H](C(=O)Nc1nc2c(s1)CCCC2)C(C)C do in these assays?
Shiga toxin inh: 38.1*; Cycloheximide cs: 20.9*; Pf growth 96h: inconclusive; NS1 inh: -1.3%; SARS PLpro yeast: 3.9%; Pf growth 48h: inconclusive

How did COc1cccc(Cn2c(Oc3ccccc3)nc3c2c(=O)n(C)c(=O)n3C)c1 do in these assays?
Shiga toxin inh: -7.2; Cycloheximide cs: -4.5; Pf growth 96h: inconclusive; NS1 inh: -17.4%; SARS PLpro yeast: -12.6%; Pf growth 48h: 0.657µM*

What do the screens show for `Cc1ccc([N+](=O)[O-])cc1NC(=O)Nc1cccc(F)c1`?
Shiga toxin inh: 4.5; Cycloheximide cs: -1.4; Pf growth 96h: inconclusive; NS1 inh: 6.0%; SARS PLpro yeast: 10.2%; Pf growth 48h: 7.38µM*

Results for Cc1cc(N2CCN(C)CC2)n2cc(-c3ccc(F)cc3)nc2n1 ?
Shiga toxin inh: -5.9; Cycloheximide cs: -1.7; Pf growth 96h: -3.5%; NS1 inh: 8.3%; SARS PLpro yeast: 0.9%; Pf growth 48h: 0.4%

What do the screens show for `COc1cc(C(=O)C(=O)c2ccc(O)c(OC)c2)ccc1O`?
Shiga toxin inh: 51.5*; Cycloheximide cs: active; Pf growth 96h: 75.1%; NS1 inh: -5.2%; SARS PLpro yeast: -1.1%; Pf growth 48h: 20.7%

How did NS(=O)(=O)c1ccc(O)c(N2C(=O)c3cccc4c(C(=O)c5ccccc5)ccc(c34)C2=O)c1 do in these assays?
Shiga toxin inh: 8.0; Cycloheximide cs: 7.5; Pf growth 96h: 26.1%; SARS PLpro yeast: 1.2%; Pf growth 48h: 12.5%

How did Cc1nnc(-c2ccc(Oc3ccc(Br)cc3)c([N+](=O)[O-])c2)o1 do in these assays?
Shiga toxin inh: 3.0; Cycloheximide cs: -2.7; Pf growth 96h: 46.6%; NS1 inh: 3.5%; SARS PLpro yeast: -15.8%; Pf growth 48h: -2.8%

Results for COc1cccc(CNC(=O)C(C)n2ccc3cc(S(=O)(=O)N4CCCCCC4)ccc32)c1 (stereo not drawn) ?
Shiga toxin inh: -11.6; Cycloheximide cs: 3.7; Pf growth 96h: inconclusive; NS1 inh: 7.6%; SARS PLpro yeast: 2.3%; Pf growth 48h: 7.38µM*

Results for Cc1ccc(-c2csc(NC(=O)c3cccc(S(=O)(=O)N4CCN(C)CC4)c3)n2)cc1 ?
Shiga toxin inh: -3.2; Cycloheximide cs: -1.7; Pf growth 96h: 7.38µM*; NS1 inh: -31.1%; SARS PLpro yeast: 1.9%; Pf growth 48h: 10.3%

How did COC(=O)c1c(NC(=O)CN2C(=O)C(=O)N(CC(C)C)C2=O)sc(C)c1C do in these assays?
Shiga toxin inh: -16.6; Cycloheximide cs: -3.7; Pf growth 96h: inconclusive; NS1 inh: -10.9%; SARS PLpro yeast: 1.2%; Pf growth 48h: 4.1%

Results for Cc1ccccc1NC(=O)N1CCN(c2ncccn2)CC1 ?
Shiga toxin inh: -7.4; Cycloheximide cs: -1.8; Pf growth 96h: 2.33µM*; SARS PLpro yeast: -1.2%; Pf growth 48h: 15.5%

Results for CC(OCc1ccccc1)C(NC(=O)OC(C)(C)C)C(=O)NC1COC2CC(n3cc(F)c(=O)[nH]c3=O)OC12 (stereo not drawn) ?
Shiga toxin inh: 10.8; Cycloheximide cs: -6.4

What do the screens show for `Cn1c(=O)c2c(nc(OCc3ccccc3)n2C)n(C)c1=O`?
Shiga toxin inh: -13.3; Cycloheximide cs: -6.4; Pf growth 96h: -0.8%; NS1 inh: -5.4%; SARS PLpro yeast: 0.5%

What do the screens show for `COc1ccc(C(=O)N/C(=C/c2ccccc2F)C(=O)NCCN2CCOCC2)cc1OC`?
Shiga toxin inh: -8.2; Cycloheximide cs: -3.7; Pf growth 96h: inconclusive; NS1 inh: 7.4%; SARS PLpro yeast: 6.8%; Pf growth 48h: -9.1%

Results for Cc1nn(CC2CC2)c(=O)n1-c1ccccc1F ?
Shiga toxin inh: 19.8; Cycloheximide cs: 1.9; Pf growth 96h: 24.4%; SARS PLpro yeast: -2.2%; Pf growth 48h: -3.0%

What do the screens show for `O=[N+]([O-])c1cccc(-c2nnc3ccccn23)c1`?
Shiga toxin inh: 9.5; Cycloheximide cs: -1.6; Pf growth 96h: inconclusive; NS1 inh: -31.6%; SARS PLpro yeast: -0.6%; Pf growth 48h: 45.5%

Results for Cc1ccc(OCCn2cc(/C=C/C(=O)O)c3ccccc32)cc1 ?
Shiga toxin inh: -3.6; Cycloheximide cs: -2.4; Pf growth 96h: inconclusive; NS1 inh: -9.7%; SARS PLpro yeast: -2.5%; Pf growth 48h: -1.6%

Results for Cc1cc(N)ccc1N1CCCC1 ?
Shiga toxin inh: 8.3; Cycloheximide cs: -1.1; Pf growth 96h: 0.415µM*; NS1 inh: 5.5%; SARS PLpro yeast: -9.1%; Pf growth 48h: 0.465µM*

How did O=[N+]([O-])c1cc(Cl)c(O)c(-[n+]2c(-c3ccccc3)cc(-c3ccccc3)cc2-c2ccccc2)c1 do in these assays?
Shiga toxin inh: -2.0; Cycloheximide cs: 1.6; Pf growth 96h: inconclusive; NS1 inh: 29.8%; SARS PLpro yeast: -3.8%; Pf growth 48h: inconclusive

What do the screens show for `CC(=O)N1C=Cc2c(c(C)c3c([nH]c4ccccc43)c2C)C1`?
Shiga toxin inh: 24.8; Cycloheximide cs: 16.7*; Pf growth 96h: -7.3%; NS1 inh: -44.4%; SARS PLpro yeast: -8.8%; Pf growth 48h: 1.85µM*

What do the screens show for `Cc1cc(NC(=O)CSc2nc3ccccc3c(=O)n2-c2ccccc2)no1`?
Shiga toxin inh: -16.5; Cycloheximide cs: -3.6; NS1 inh: -3.1%; SARS PLpro yeast: 6.8%; Pf growth 48h: 29.2%

Results for O=C(NC(=S)Nc1ccc(F)cc1)c1ccc2c(c1)OCCO2 ?
Shiga toxin inh: 101.5*; Cycloheximide cs: 70.5*; Pf growth 96h: inconclusive; NS1 inh: 4.0%; SARS PLpro yeast: -0.9%; Pf growth 48h: 131.6%

How did CCN1CCN(c2ccc(Cl)cc2NC(=O)c2ccc(-n3nc(C)cc3C)cc2)CC1 do in these assays?
Pf growth 96h: inconclusive; SARS PLpro yeast: -1.4%; Pf growth 48h: 4.15µM*

What do the screens show for `CCN(CC)S(=O)(=O)c1cccc(C(=O)Nc2ccc(S(=O)(=O)NC3=NCCCCC3)cc2)c1`?
Pf growth 96h: 6.57µM*; SARS PLpro yeast: -0.8%; Pf growth 48h: inconclusive

Results for COc1ccc(OCc2cc(C(=O)N3CCCC(CO)C3)no2)c2ccccc12 (stereo not drawn) ?
Shiga toxin inh: 84.1*; Cycloheximide cs: 44.3*; Pf growth 96h: 52.3%; NS1 inh: 1.3%; SARS PLpro yeast: 3.3%; Pf growth 48h: -9.9%

What do the screens show for `O=C(NCCOCc1ccccc1)C(c1ccccc1)c1ccccc1`?
Shiga toxin inh: 3.2; Cycloheximide cs: 0.9; Pf growth 96h: 21.5%; NS1 inh: -17.9%; SARS PLpro yeast: -0.6%; Pf growth 48h: inconclusive

What do the screens show for `O=C(Nc1cccc(S(=O)(=O)N2CCOCC2)c1)c1cn(-c2ccccc2)nc1-c1ccc(F)cc1`?
Shiga toxin inh: -1.3; Cycloheximide cs: -1.9; Pf growth 96h: 39.8%; NS1 inh: 12.6%; SARS PLpro yeast: 0.7%; Pf growth 48h: 16.9%

How did CC(C)(C)c1nn(-c2ccccc2)c2[nH]c(=O)c(C=O)cc12 do in these assays?
Shiga toxin inh: -10.7; Cycloheximide cs: 7.0; Pf growth 96h: 155.1%; NS1 inh: -49.2%; SARS PLpro yeast: -12.9%; Pf growth 48h: inconclusive

Screening data (PubChem BioAssay)
